In PubChem BioAssay (NCATS):
Records with an inconclusive call do not appear. Where a call stands in place of a potency, no number is given. The source made the active and inactive calls. Calls follow the shape of the dose curve; as a rule, active = well fitted inhibition curve with a large enough effect; inconclusive = small, poorly fitted or top-dose-only effect; inactive = flat fitted curve, though single readings scatter.

Molecular target: Calcium and integrin-binding protein 1 (Homo sapiens) (UniProt Q99828)
Sequence (Q99828 whole entry, looked up): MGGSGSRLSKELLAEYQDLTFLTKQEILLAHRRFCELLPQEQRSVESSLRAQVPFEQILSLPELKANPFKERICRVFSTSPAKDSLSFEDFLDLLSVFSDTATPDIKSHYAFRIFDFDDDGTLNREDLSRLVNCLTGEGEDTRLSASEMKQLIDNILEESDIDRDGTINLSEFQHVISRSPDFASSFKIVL
Assay: Primary qHTS for Identification of Calcium Integrin Binding Protein 1 (CIB1) Competitor (AID 1508620); also: top concentration of the series differs between compounds
Conditions: CIB1-GST / FITC-alphaIIb peptide fluorescence polarization; series mostly up to 114 µM
Summary of the method: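 Fluorescence polarization competition: GST-tagged CIB1 (1 uM final) preincubated with compound 15 min at room temperature, then FITC-labelled alphaIIb peptide (100 nM final) added. After 15 min at room temperature, polarization read at Ex 480/Em 540.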

| SMILES | Potency | activity change, negative = inhibition |
| --- | --- | --- |
| CO[C@H]1C[C@@H]2CC[C@@H](C)[C@@](O)(O2)C(=O)C(=O)N2CCCC[C@H]2C(=O)O[C@H]([C@H](C)C[C@@H]2CC[C@H](n3cnnn3)[C@H](OC)C2)CC(=O)[C@H](C)/C=C(\C)[C@@H](O)[C@@H](OC)C(=O)[C@H](C)C[C@H](C)/C=C/C=C/C=C/1C | inactive |  |
| CCC(C)C(=O)OC1CC(C)C=C2C=CC(C)C(CCC(O)CC(O)CC(=O)O)C21 (stereo not given) | inactive |  |
| CC(=O)O[C@@H]1[C@H](O)[C@@H](O[C@@H]2O[C@@H](C)[C@H](O[C@@H]3OC[C@@H](O)[C@H](O[C@@H]4OC[C@@H](O)[C@H](O)[C@H]4O)[C@H]3O)[C@@H](O[C@@H]3O[C@H](CO)[C@@H](O)[C@H](O)[C@H]3O)[C@H]2O)[C@H](OC(=O)[C@]23CCC(C)(C)C[C@H]2C2=CCC4[C@@]5(C)CC[C@H](O[C@@H]6O[C@H](C(=O)O)[C@@H](O)[C@H](O[C@@H]7OC[C@@H](O)[C@H](O)[C@H]7O)[C@H]6O[C@@H]6O[C@H](CO)[C@H](O)[C@H](O)[C@H]6O)[C@@](C)(C=O)C5CC[C@@]4(C)[C@]2(C)CC3)O[C@@H]1C (stereo not given in full) |  | -6.59% [at 12.4 µM] (inactive) |
| COC1C(=O)CCC2(CO2)C1(O)C1(C)OC1CC=C(C)C (stereo not given) | inactive |  |
| O=c1[nH]ccc2cc(OC3CCNCC3)ccc12 | inactive |  |
| Cn1nnc(-c2ccc(-c3ccc(N4C[C@H](COP(=O)(O)O)OC4=O)cc3F)cn2)n1 | inactive |  |
| NC(=O)c1csc(C2OC(CO)C(O)C2O)n1 (stereo not given) | inactive |  |
| C=C1[C@H](OC(C)=O)[C@H]2[C@@H](OC(C)=O)[C@](C)(OC(C)=O)C[C@]2(OC(C)=O)C(=O)[C@H](C)/C=C/C(C)(C)C(=O)[C@H](OC(=O)C(C)C)[C@H]1OC(C)=O | inactive |  |
| CC1=CC(=O)C2C(C)(C)CCC[C@]2(C)[C@H]1CO (stereo not given in full) | inactive |  |
| CC(=O)OC1C(O)CC2(C)C(CCC(C)C23Cc2c(O)cc(CO)c(C=O)c2O3)C1(C)C (stereo not given) | inactive |  |
| Cc1cc(Nc2nc(NC(C)c3ncc(F)cn3)ncc2Cl)n[nH]1 (stereo not given) | inactive |  |
| OCC1OC(Oc2cc(O)cc(/C=C/c3ccc(O)cc3)c2)C(O)C(O)C1O (stereo not given) | inactive |  |
| CC(C)N(CCCCOCC(=O)NS(C)(=O)=O)c1cnc(-c2ccccc2)c(-c2ccccc2)n1 | inactive |  |
| C=CC(C)(C)c1[nH]c2cc3c(cc2c1CC1NC(=O)C2=CCCN2C1=O)C=CC(C)(C)O3 (stereo not given) | inactive |  |
| OC/C=C/c1ccc(O[C@@H]2O[C@H](CO)[C@@H](O)[C@H](O)[C@H]2O)cc1 | inactive |  |
| COC1/C=C/C(C)(O)C(SCC(N)C(=O)O)CC(=O)OC(C)C(C)CC/C=C/1C (stereo not given) | inactive |  |
| COc1nc2sc(C(=O)NC3CC3)c(N)c2c(C)c1Cl | inactive |  |
| C=C1CCC2C(C)(C)CCC[C@]2(C)[C@H]1C/C=C(\CO)C(=O)C(=O)O (stereo not given in full) | inactive |  |
| CCC(C)C(=O)O[C@H]1CCC=C2C=C[C@H](C)[C@H](CC[C@@H](O)C[C@@H](O)CC(=O)O)[C@H]21 (stereo not given in full) | inactive |  |
| COC(=O)C1=CO[C@@H](O)C2C(CO)=CCC12 (stereo not given in full) | inactive |  |
| C=C1CCC2C(C)(C)C(O)CCC2(C)C1CCC(C)CCO (stereo not given) | inactive |  |
| CC(=O)O[C@@H]1CC(C)=C2[C@H]1[C@H](C)CC[C@H]2/C=C(\C)C(=O)O | inactive |  |
| C=C1C(=O)OC2C1C(O)CC1(C)C(O)CCC(C=O)C21 (stereo not given) | inactive |  |
| COc1ccc([C@@]2(O)c3c(ccc4c3OC(C)(CCC=C(C)C)C=C4)NC(=O)[C@@H]2OC)cc1 (stereo not given in full) | inactive |  |
| CC(C)/C=C1\NC(=O)C(C(C)C)n2c1nc1c(c2=O)C=CC=CO1 (stereo not given) | inactive |  |
| C/C=C/C=C/C(O)=C1\C(=O)[C@]2(C)C3C(C(=O)CC/C=C/C)=C(O)C4(C)C1[C@]1(C)O[C@@]4(O)[C@@]3(C)O[C@@]12O | inactive |  |
| C=C(C)[C@@H]1CC[C@]2(C)CC[C@]3(C)[C@H](CC[C@@H]4[C@@]5(C)CC[C@@H](O)C(C)(C)[C@@H]5CC[C@]43C)[C@@H]12 | inactive |  |
| CC1(C)CCCC2(C)C(CO)C(CO)=CCC12 (stereo not given) | inactive |  |
| O=C1C=CC(O)(/C=C/C(=O)OC[C@H]2O[C@@H](Oc3ccc(O)cc3)[C@H](O)[C@@H](O)[C@@H]2O)C=C1 | inactive |  |
| C/C=C/C=C/C=C/C(=O)OC1C=C(C=O)C(O)(C(=O)O)C2(C)CCCC(C)(C)C12 (stereo not given) | inactive |  |
